Assay results from PubChem BioAssay (NCATS).
Records with an inconclusive call do not appear. Activity calls are given as the source filed them. The call rests on the fitted dose curve; in most records, active means well fitted curve in the direction sought with a large enough effect; inconclusive means small, poorly fitted or top-dose-only effect, or another doubt; inactive means no such curve, though single readings can be large; an effect the other way counts as inactive or inconclusive.

Experiments:
[1] = test system: HEK293; assay: Cytotoxic Profiling of Annotated Libraries Using Quantitative High-Throughput Screening (AID 1296008); conditions: Five cell lines viability, CellTiter-Glo ATP luminescence, 48-72 h; max response: active compounds read low; further: nearly all actives have a fitted effect of over 60% in size; further: potency means the concentration at half of the fitted maximal effect; on max response: on the % scale 0 is the no-effect control and ±100 the full control effect
How it was run: (§1)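 Cells exposed to compounds for 48 or 72 hr at 37 degrees Celsius. Viability read as ATP-coupled luminescence with CellTiter-Glo after 10 min at room temperature.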

[2] = test system: Es-2; assay: Primary qHTS to identify gynecologic anti-cancer compounds using libraries of approved drugs and bioactive compounds (AID 1345084); conditions: Gynecologic cancer cell panel viability, ATPlite luminescence, 48 h; series mostly up to 57.5 µM; further: nearly all actives have a fitted effect of over 55% in size; further: potency means the concentration at half of the fitted maximal effect; on activity change, negative = cytotoxicity: on the % scale 0 is the no-effect control and ±100 the full control effect
How it was run: (§2)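 In this quantitative HTS, cell killing is estimated from loss of ATP-dependent luciferase light. Cells see five compound concentrations over a 48 h exposure.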

[3] = test system: JEG-3; assay: as above; conditions: Gynecologic cancer cell panel viability, ATPlite luminescence, 48 h; series mostly up to 57.5 µM
How it was run: as §2

[4] = test system: OV90; assay: as above; conditions: Gynecologic cancer cell panel viability, ATPlite luminescence, 48 h; series mostly up to 57.5 µM
How it was run: as §2

[5] = test system: HaCat; assay: Cytotoxic Profiling of Annotated Libraries Using Quantitative High-Throughput Screening (AID 1296008); conditions: Five cell lines viability, CellTiter-Glo ATP luminescence, 48-72 h; max response: active compounds read low; further: nearly all actives have a fitted effect of over 60% in size; further: potency means the concentration at half of the fitted maximal effect; on max response: on the % scale 0 is the no-effect control and ±100 the full control effect
How it was run: as §1

[6] = test system: KB-3-1; assay: as above; conditions: Five cell lines viability, CellTiter-Glo ATP luminescence, 48-72 h; max response: active compounds read low
How it was run: as §1

[7] = test system: NIH3T3; assay: as above; conditions: Five cell lines viability, CellTiter-Glo ATP luminescence, 48-72 h; max response: active compounds read low
How it was run: as §1

[8] = test system: HACAT; assay: qHTS assay to identify novel small-molecules to repurpose for Merkel cell carcinoma treatment (AID 1296009); conditions: MCC and control cell lines, CellTiter-Glo viability, 72 h; at 44.8 µM (top of the series) unless noted; further: nearly all actives have a fitted effect of over 60% in size
How it was run: (§3)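 Cells were treated for 72 hr at 37 degree celsius with compounds in 8- or 11-point dose response. Viability was read by CellTiter-Glo luminescence, normalized to no-cell (cytotoxicity) and DMSO controls.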

[9] = test system: C33A; assay: Primary qHTS to identify gynecologic anti-cancer compounds using libraries of approved drugs and bioactive compounds (AID 1345084); conditions: Gynecologic cancer cell panel viability, ATPlite luminescence, 48 h; series mostly up to 57.5 µM; further: nearly all actives have a fitted effect of over 55% in size; further: potency means the concentration at half of the fitted maximal effect; on activity change, negative = cytotoxicity: on the % scale 0 is the no-effect control and ±100 the full control effect
How it was run: as §2

[10] = test system: CAOV3; assay: as above; conditions: Gynecologic cancer cell panel viability, ATPlite luminescence, 48 h; series mostly up to 57.5 µM
How it was run: as §2

[11] = test system: CASKI; assay: as above; conditions: Gynecologic cancer cell panel viability, ATPlite luminescence, 48 h; series mostly up to 57.5 µM
How it was run: as §2

[12] = test system: HeLa; assay: as above; conditions: Gynecologic cancer cell panel viability, ATPlite luminescence, 48 h; series mostly up to 57.5 µM
How it was run: as §2

[13] = test system: Hek293T; assay: as above; conditions: Gynecologic cancer cell panel viability, ATPlite luminescence, 48 h, control line for the selectivity index; series mostly up to 57.5 µM
How it was run: as §2

[14] = test system: NIH3T3; assay: qHTS assay to identify novel small-molecules to repurpose for Merkel cell carcinoma treatment (AID 1296009); conditions: MCC and control cell lines, CellTiter-Glo viability, 72 h; series mostly up to 44.8 µM; further: nearly all actives have a fitted effect of over 60% in size
How it was run: as §3

CC(C)CC(=O)c1c(O)cc2c(c1O)C(CC(C)C)C1=C(O2)C(C)(C)C(=O)C(C)(C)C1=O (stereo not given)
active: Potency [1] 5.63 µM
inactive: Potency [2] | Potency [3] | Potency [4]

C=CCc1ccc(OC(C)Cc2ccc(OC)c(OC)c2)c(OC)c1 (stereo not given)
inactive: outcome [5] | max response [6] -25.6% | max response [7] -6.99% | outcome [8] | Potency [9] | Potency [10] | Potency [11] | Potency [2] | Potency [12] | Potency [13] | Potency [3] | Potency [4]

CN(C)C(=O)COC(=O)c1cc(-c2ccc(C3CCNCC3)cc2)c2ccc(-c3ccc(C(F)(F)F)cc3)cc2c1
inactive: Potency [2] | Potency [13] | Potency [3]
active: Potency [1] 4.61 µM

Cc1ccc(-c2cn3c4c(sc3n2)CCCC4)cc1
active: Potency [10] 10 µM | Potency [11] 17.8 µM | Potency [2] 11.2 µM | Potency [12] 12.6 µM | Potency [13] 12.6 µM
inactive: outcome [5] | max response [6] -4.88% | max response [7] -12.5% | outcome [8]

C=CS(=O)(=O)NC1CCN(C(=O)CNc2cc(I)c(Cl)cc2OC)CC1
active: Potency [1] 8.2 µM
inactive: Potency [3]

C=C1C(=O)O[C@@H]2C=C(COC(C)=O)CC/C=C(\CO)CC[C@@H]12
inactive: outcome [5] | max response [6] 7.74% | max response [7] -6.09% | outcome [8] | Potency [9] | Potency [11] | Potency [2] | Potency [12] | Potency [13] | Potency [3] | Potency [4]

Cc1ccc(N2CCN(S(=O)(=O)N3CCCCC3)CC2)c(C)c1
inactive: outcome [5] | max response [6] -2.41% | max response [7] 4.82% | outcome [8] | Potency [9] | Potency [10] | Potency [11] | Potency [2] | Potency [12] | Potency [13] | Potency [3] | Potency [4]

CCOc1ccc(S(=O)(=O)N2CCCCCC2)c2ccccc12
inactive: outcome [5] | max response [6] -18.9% | outcome [7] | outcome [8] | Potency [14] | Potency [9] | Potency [10] | Potency [11] | Potency [2] | Potency [12] | Potency [13] | Potency [3] | Potency [4]

COc1ccc(-n2c(SCCCN3C(=O)c4cccc5cccc(c45)C3=O)nnc2-c2ccncc2)cc1
inactive: outcome [5] | max response [6] -1.97% | max response [7] -2.58% | outcome [8] | Potency [9] | Potency [11] | Potency [2] | Potency [12] | Potency [13] | Potency [3] | Potency [4]

Cc1nc(C#Cc2ccnc(Cl)c2)c(C)n1-c1ccc(OC(F)(F)F)cc1
inactive: outcome [5] | max response [6] -15.3% | max response [7] -27.8% | outcome [8] | Potency [9] | Potency [10] | Potency [11] | Potency [2] | Potency [12] | Potency [13] | Potency [3] | Potency [4]

Cc1ccnc(NC(=O)C(C)c2cccc(C(=O)c3ccccc3)c2)c1 (stereo not given)
inactive: outcome [5] | max response [6] -17.5% | max response [7] -5.36% | outcome [8] | Potency [9] | Potency [10] | Potency [11] | Potency [2] | Potency [12] | Potency [13] | Potency [3] | Potency [4]

CC1(C)CC[C@]2(C(=O)O[C@@H]3O[C@H](CO)[C@@H](O)[C@H](O)[C@H]3O)CC[C@]3(C)C(=CCC4[C@@]5(C)CC[C@H](O[C@@H]6O[C@H](C(=O)O)[C@H](O)[C@H](O)[C@H]6O)C(C)(C)C5CC[C@]43C)[C@@H]2C1 (stereo not given in full)
inactive: outcome [5] | outcome [6] | max response [7] -2.05% | outcome [8] inactive [at 17.4 µM] | Potency [9] | Potency [10] | Potency [11] | Potency [2] | Potency [12] | Potency [13] | Potency [3] | Potency [4]

C/C=C(\C)C(=O)O[C@@H]1[C@@H](C)[C@]2(O)[C@@H]3C=C(C)C(=O)[C@H]3CC(CO)=C[C@H]2C2C(C)(C)[C@@]21OC(=O)C(C)CC (stereo not given in full)
active: Potency [2] 0.355 µM
inactive: outcome [5] | max response [6] 0.342% | max response [7] 4.54% | outcome [8] inactive [at 17.4 µM] | Potency [10] | Potency [11] | Potency [12] | Potency [13]

CC1(C)CC[C@]23CO[C@@]4(CCC5[C@@]6(C)CC[C@H](O[C@@H]7OC[C@H](O[C@@H]8O[C@H](CO)[C@@H](O)[C@H](O)[C@H]8O[C@@H]8OC[C@@H](O)[C@H](O)[C@H]8O)[C@H](O)[C@H]7O[C@@H]7O[C@H](CO)[C@@H](O)[C@H](O)[C@H]7O)[C@@](C)(CO)C6CC[C@@]5(C)[C@]4(C)C[C@H]2O)[C@@H]3C1 (stereo not given in full)
active: Potency [1] 3.48 µM
inactive: activity change, negative = cytotoxicity [12] -0.159% [at 11.6 µM]

C=CC(=O)N1CCCN(c2cc(NCCC(=O)O)nc(-c3ccccn3)n2)CC1
inactive: outcome [5] | max response [6] -3.55% | max response [7] -29.3% | outcome [8] | Potency [9] | Potency [10] | Potency [11] | Potency [12] | Potency [13] | Potency [3]
